Assay results published in PubChem BioAssay.

Assay: plasmodial surface anion channel blockers, osmotic lysis – cell-based, P. falciparum Indochina, OD700, 2 h, primary screen (AID 1155);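 further: lysis reports solute entry through the parasite surface anion channel PSAC; channel blockers reduce lysis of infected cells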
Conditions: P. falciparum Indochina infected erythrocytes, higher = more signal, called active from +8 up or from −8 down

z-score, inactive:
CCOC(=O)[C@H](CC(C)C)NC(=O)CCC1CC(OC(=O)NCc2ccc3c(c2)OCO3)CC2(CCCC(COC(=O)NCCc3ccc(Cl)cc3)O2)O1 (stereo partly specified) -0.39
CC(=O)OC[C@H]1O[C@@H](ON=C(C)CCC(=O)OC[C@H]2O[C@H](C#Cc3ccccc3)C=C[C@@H]2Oc2ccc(C)cc2)[C@H](OC(C)=O)[C@@H](OC(C)=O)[C@@H]1OC(C)=O 1.11
CC(C)CON=C1C[C@@H](O)[C@@H](O)[C@@H]2[C@@H]3C(=O)N(c4ccc(F)cc4F)C(=O)[C@@H]3CC[C@@H]12 -0.913
CCOC(=O)CCN1C(=O)[C@H]2[C@H]3[C@H](O)[C@H](O)CC(=NO[C@@H]4O[C@H](CO)[C@@H](O)[C@H](O)[C@H]4O)[C@H]3CC[C@H]2C1=O -0.163
CCOC(=O)[C@H](Cc1ccccc1)NC(=O)CCC1CC(OC(=O)NCc2cccc3ccccc23)CC2(CCCC(COC(=O)NCCc3ccc(Cl)cc3)O2)O1 (stereo partly specified) 0.618
CCN1C(=O)[C@H]2[C@H]3[C@H](O)[C@H](O)CC(=NOC[C@@H](O)COCc4ccco4)[C@H]3CC[C@H]2C1=O -0.025
C#CCCCON=C1C[C@@H](O)[C@@H](O)[C@@H]2[C@@H]3C(=O)N(C4CCCCC4)C(=O)[C@@H]3CC[C@@H]12 -0.164
COC(=O)[C@H](CCSC)NC(=O)CC=C[C@@H](C)CO 0.317
CCc1cc2c(nc1CC)CCN(CCC(C)=NO[C@@H]1O[C@H](COC(C)=O)[C@@H](OC(C)=O)[C@H](OC(C)=O)[C@H]1OC(C)=O)C2 -1.01
CO[C@H]1COC(=O)[C@H](C)COC(=O)[C@H](C)NC(=O)CC=C[C@H]1C 0.0618
COC(=O)[C@H](C)NC(=O)CCC1CC(OC(=O)NCc2ccc3c(c2)OCO3)CC2(CCCC(COC(=O)NCCCN3CCCC3=O)O2)O1 (stereo partly specified) 0.136
COc1ccc(COC(=O)NN=C2C[C@@H](O)[C@@H](O)[C@@H]3[C@@H]4C(=O)N(C[C@@H]5CCCO5)C(=O)[C@@H]4CC[C@@H]23)cc1 0.415
COc1ccc(COC(=O)NN=C2C[C@@H](O)[C@@H](O)[C@@H]3[C@@H]4C(=O)N(C(C)(C)C)C(=O)[C@@H]4CC[C@@H]23)cc1 -0.039
CCOC(=O)[C@H](CC(C)C)NC(=O)CCC1CC(OC(=O)NCc2ccc3c(c2)OCO3)CC2(CCCC(COC(=O)NCc3ccccc3)O2)O1 (stereo partly specified) 0.795
CC(C)[C@H](NC(=O)OC(C)(C)C)[C@@H](O)CC(=O)C(C)(C)C 0.0094

Assay: changes in parasitized red cell lysis, either direction – P. falciparum Indochina, OD700, 3 h, PSAC antagonist project, primary screen (AID 1156)
Conditions: P. falciparum-infected erythrocytes, osmotic lysis, higher = more signal, called active from +8 up or from −8 down

z-score, inactive:
CO[C@H]1COC(=O)[C@H](CCSC)NC(=O)CC=C[C@@H](C)[C@H](OC)COC(=O)[C@@H](OCc2ccccc2)C=C[C@@H]1C 1.17
COC(=O)[C@H](C)NC(=O)CCC1CC(OC(=O)NCCc2ccc(F)cc2)CC2(CCCC(COC(=O)NCCc3ccccc3OC)O2)O1 (stereo partly specified) 0.209
CC(C)CN1CCc2nc(-c3ccccc3)c3c(c2C1)CO[C@@H](C)C3 0.61
CC(C)[C@@H](OCc1ccccc1)[C@H](C)CON=C1[C@H]2CCn3c(=O)n(-c4ccccc4)c(=O)n3[C@H]2[C@H](O)[C@@H]2O[C@H]12 -0.171
CON=C(C)CCN1CCc2nc(-c3ccccc3)c(-c3ccccc3)cc2C1 1.69
COc1ccc(OC[C@H]2CN3[C@@H](CC[C@@H](C)[C@@H]3c3ccc(Br)cc3)C(=O)O2)cc1 0.345
O=C(NN=C1C[C@@H](O)[C@@H](O)[C@@H]2[C@@H]3C(=O)N(c4ccc(F)cc4F)C(=O)[C@@H]3CC[C@H]12)OCc1ccccc1 0.497
COC(=O)[C@H](C)NC(=O)CCC1CC(OC(=O)NCc2cccc3ccccc23)CC2(CCCC(COC(=O)NCc3ccccc3)O2)O1 (stereo partly specified) 0.0409
O=C1C2=CC[C@H]3C(=O)N(C4CCCCC4)C(=O)[C@H]3[C@H]2[C@H](O)[C@@H]2O[C@H]12 0.215
C#CCCCON=C1C[C@@H](O)[C@@H](O)[C@@H]2[C@@H]3C(=O)N(C[C@@H]4CCCO4)C(=O)[C@@H]3CC[C@H]12 -0.0365
O=C1[C@H]2CCn3c(=O)n(-c4ccccc4)c(=O)n3[C@H]2[C@H](O)[C@@H]2O[C@H]12 0.337
CC(=O)OC[C@H]1O[C@H](CC=NOCC[C@@H]2C=C[C@H](OC(C)=O)[C@@H](COC(C)=O)O2)C=C[C@@H]1OC(C)=O 0.286
CCCNC(=O)OC[C@H]1O[C@H](CCON=C[C@@H](C)[C@H](OCc2ccccc2)C(C)C)C=C[C@@H]1Oc1ccc(OC)cc1 0.141
CC(CCC(=O)OC[C@H]1O[C@H](C#Cc2ccccc2)C=C[C@@H]1Oc1ccc(C)cc1)=NOC(C)CN1CCCCc2nc(C)c(C)cc21 (stereo partly specified) 0.983
CCN1C(=O)[C@H]2[C@H]3[C@H](O)[C@H](O)CC(=NNC(=O)OCc4ccccc4)[C@H]3CC[C@H]2C1=O 0.364
CO[C@@H](C(C)C)[C@@H](C)C1OC(=O)CC1O (stereo partly specified) -0.566
CC(C)=NOC(C)CN1CCCc2nc(C)c(C)cc21 (stereo unspecified) 0.175
CO[C@@H]1[C@H](O)CO[C@H]1C=Cc1ccccc1 0.837
COc1ccc(O[C@H]2C=C[C@@H](C#Cc3ccccc3)O[C@@H]2CO)cc1 -0.24
CC(CCC(=O)OC[C@H]1O[C@H](C#Cc2ccccc2)C=C[C@@H]1Oc1ccc(C)cc1)=NOC[C@@H](C)[C@H](OCc1ccccc1)C(C)C 0.901
CC(CCN1CCc2nc(-c3ccccc3)c(-c3ccccc3)cc2C1)=NOC(C)CN1CCCc2nc(C)c(C)cc21 (stereo unspecified) 0.959
CCOC(=O)[C@H](CC(C)C)NC(=O)CCC1CC(OC(=O)NCc2ccc3c(c2)OCO3)CC2(CCCC(COC(=O)NCCc3ccc(Cl)cc3)O2)O1 (stereo partly specified) -0.254
CC(=O)OC[C@H]1O[C@@H](ON=C(C)CCC(=O)OC[C@H]2O[C@H](C#Cc3ccccc3)C=C[C@@H]2Oc2ccc(C)cc2)[C@H](OC(C)=O)[C@@H](OC(C)=O)[C@@H]1OC(C)=O 0.63
CC(C)CON=C1C[C@@H](O)[C@@H](O)[C@@H]2[C@@H]3C(=O)N(c4ccc(F)cc4F)C(=O)[C@@H]3CC[C@@H]12 -0.116
CCOC(=O)CCN1C(=O)[C@H]2[C@H]3[C@H](O)[C@H](O)CC(=NO[C@@H]4O[C@H](CO)[C@@H](O)[C@H](O)[C@H]4O)[C@H]3CC[C@H]2C1=O -0.788
CCOC(=O)[C@H](Cc1ccccc1)NC(=O)CCC1CC(OC(=O)NCc2cccc3ccccc23)CC2(CCCC(COC(=O)NCCc3ccc(Cl)cc3)O2)O1 (stereo partly specified) -0.552
CCN1C(=O)[C@H]2[C@H]3[C@H](O)[C@H](O)CC(=NOC[C@@H](O)COCc4ccco4)[C@H]3CC[C@H]2C1=O -0.468
C#CCCCON=C1C[C@@H](O)[C@@H](O)[C@@H]2[C@@H]3C(=O)N(C4CCCCC4)C(=O)[C@@H]3CC[C@@H]12 -0.492
COC(=O)[C@H](CCSC)NC(=O)CC=C[C@@H](C)CO -0.0396
CCc1cc2c(nc1CC)CCN(CCC(C)=NO[C@@H]1O[C@H](COC(C)=O)[C@@H](OC(C)=O)[C@H](OC(C)=O)[C@H]1OC(C)=O)C2 1.42
CO[C@H]1COC(=O)[C@H](C)COC(=O)[C@H](C)NC(=O)CC=C[C@H]1C -0.0422
COC(=O)[C@H](C)NC(=O)CCC1CC(OC(=O)NCc2ccc3c(c2)OCO3)CC2(CCCC(COC(=O)NCCCN3CCCC3=O)O2)O1 (stereo partly specified) -0.257
COc1ccc(COC(=O)NN=C2C[C@@H](O)[C@@H](O)[C@@H]3[C@@H]4C(=O)N(C[C@@H]5CCCO5)C(=O)[C@@H]4CC[C@@H]23)cc1 1.3
COc1ccc(COC(=O)NN=C2C[C@@H](O)[C@@H](O)[C@@H]3[C@@H]4C(=O)N(C(C)(C)C)C(=O)[C@@H]4CC[C@@H]23)cc1 -0.609
CCOC(=O)[C@H](CC(C)C)NC(=O)CCC1CC(OC(=O)NCc2ccc3c(c2)OCO3)CC2(CCCC(COC(=O)NCc3ccccc3)O2)O1 (stereo partly specified) -0.626
CC(C)[C@H](NC(=O)OC(C)(C)C)[C@@H](O)CC(=O)C(C)(C)C 0.155
